# hgDAF12 agonist – agonists of H. glycines DAF-12 nuclear receptor; HEK293 GAL4-hgDAF12 UAS-luciferase reporter, agonist luminescence; normalized to butyrate control; activation, % at 6.8 µM; 370,000 tested, 1.8% active; AID 687014;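 active = activation above a cutoff set at the mean of all screened compounds plus 3 SD, cut at about 10% in these data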;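 also: 0% = DMSO wells and 100% = sodium butyrate wells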
# AHR activator – human AHR activation; AID 2796; activation, % at 5 µM; P35869; 320,000 tested, 2.5% active; AHR-responsive luciferase reporter cells, luminescence; in the data active = activation above about 47%;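 also: 0% = vehicle wells and 100% = reference agonist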
# ssDAF12 agonist – activates DAF-12 receptor from parasite S. stercoralis. HEK293 ssDAF-12/GRIP1 lit1-tk-luc reporter, luminescence; % of 3 µM dafachronic acid response. activation, % at 6.8 µM. 370,000 tested, 1% active;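 active = activation above the mean over all tested compounds plus 3 SD, cut at about 0.9% in these data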;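 also: 0% = DMSO-only wells and 100% = 3 µM delta7-dafachronic acid wells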
# DAX1 inh-1 – inhibits human nuclear receptor DAX1. 340,000 tested, 0.99% active. inhibition, % at 6.75 µM. HEK293 Gal4-DAX1 luciferase reporter, luminescence;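 active = inhibition above the mean over all tested compounds plus 3 SD, cut at about 4.2% in these data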;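 also: 0% = DAX1-transfected cells with DMSO and 100% = empty-vector control cells with DMSO; inhibition shows as a rise in luminescence from relieved DAX1 repression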
# Target sequence (P51843 207-470 limits assumed): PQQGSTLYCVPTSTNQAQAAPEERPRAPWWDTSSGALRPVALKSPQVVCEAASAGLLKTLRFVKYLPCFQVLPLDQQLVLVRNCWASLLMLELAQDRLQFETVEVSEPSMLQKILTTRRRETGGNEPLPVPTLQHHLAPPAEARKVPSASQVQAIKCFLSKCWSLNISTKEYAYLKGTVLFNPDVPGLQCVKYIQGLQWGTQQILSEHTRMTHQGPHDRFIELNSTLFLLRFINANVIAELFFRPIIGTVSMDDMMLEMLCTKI
# DAX1 inh-2 – blocks DAX1 repression of SF-1 activated StAR promoter; inhibition, % at 6.8 µM; AID 652010; HEK293T StAR-luciferase reporter, SF-1/DAX-1 repression relief; 370,000 tested, 1.1% active;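 active = inhibition above the mean over all tested compounds plus 3 SD, cut at about 3.6% in these data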;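 also: 0% = DAX-1 cells with DMSO and 100% = cells lacking DAX-1 with DMSO; higher inhibition means more luminescence from relief of DAX-1 repression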
# hcDAF-12 act – H. contortus DAF-12 activation, primary screen | 370,000 tested, 1.4% active | HEK293 hcDAF-12 lit1-tk-luc reporter, luminescence; 0% DMSO, 100% Δ7-dafachronic acid | activation, % at 6.8 µM;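 active = activation above the mean of all tested compounds plus 3 SD, cut at about 5.5% in these data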;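 also: 100% = response to 3 µM Δ7-dafachronic acid high control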
# The depositor's hits bear a star; . = no result given. A selection: hits, their analogues and other compounds. The true share with any hit is near 5.7%.
SMILES,hgDAF12 agonist,AHR activator,ssDAF12 agonist,DAX1 inh-1,DAX1 inh-2,hcDAF-12 act
CCn1nc(C)c(/C=N/NC(=S)Nc2ccc(Cl)cc2Cl)c1C,4.0,52.8*,-2.0,-0.6,0.8,-0.4
COc1ccc(Nc2cccccc2=O)cc1,7.2,-3.1,-1.7,-0.4,2.0,-0.6
O=C1c2ccccc2C(=O)N1CCOc1cccc(Br)c1,10.4,31.4,0.3,1.1,4.4*,1.6
COc1ccc(-c2csc(NC(=O)CSc3nc(C)cs3)n2)cc1,5.8,10.4,-1.5,1.4,0.6,1.2
NC(=O)c1ccccc1NC(=O)CN1CCOCC1,1.0,-0.3,-1.2,4.3*,-0.2,-1.2
CCCCCCCc1c(O)nc(SCC(=O)O)[nH]c1=O,-2.1,0.7,-1.9,5.1*,0.5,0.1
CCN1CCc2c(OCC(=O)N3CCCCC3)cccc2C1=O,1.5,4.7,-0.8,1.4,0.0,0.5
CCOc1ccc(OCCSc2nnnn2C2CCCCC2)cc1,-0.6,7.0,-0.6,0.4,-0.2,-1.1
Cn1c(COc2ccc([N+](=O)[O-])cc2)nnc1SCC(=O)NCC1CCCO1 (configuration not stated),0.2,1.6,1.0*,-0.5,0.0,-2.5
O=C(NC1=N[C@@]2(C=C3CCCCC3n3c(=O)n(-c4ccccc4)c(=O)n32)[C@H](Cc2ccccc2)N1Cc1ccccc1)c1ccccc1 (some centres not stated),-1.9,.,-1.4,.,0.0,-1.9
COC(=O)c1nc(NC(=S)NC(=O)c2cccs2)sc1C,5.3,38.7,0.1,0.3,1.2,3.9
O=C(N=Nc1c(O)[nH]c2ccccc12)c1cc(-c2cccs2)[nH]n1,1.2,83.8*,-0.5,1.7,0.3,2.6
Clc1ccc(-c2csc(N/N=C\c3cccnc3)n2)cc1,1.0,-1.6,-1.2,0.0,0.2,-0.5
COc1ccc(S(=O)(=O)NC(=O)C2(C)CCN2C(=O)C(C)(C)c2ccccc2)cc1 (configuration not stated),0.3,.,-1.2,.,-0.6,0.3
O=C(Nc1ccccc1F)c1cccc(C(=O)Nc2ccccc2F)c1,-1.2,7.1,-0.8,-0.6,0.2,-1.5
Cc1ccc(NC(=O)COC(=O)C2CCC(=O)N2)c([N+](=O)[O-])c1 (configuration not stated),2.7,1.7,-0.2,0.5,-0.4,2.8
CC1CCc2nc(NC(=O)C3CCCO3)sc2C1 (configuration not stated),12.3*,14.1,0.8,1.1,3.7*,6.5*
O=C(Nc1ccc(C(=O)O)cc1)/C(=C\c1ccc([N+](=O)[O-])cc1)NC(=O)c1ccco1,-2.2,.,-1.2,4.3*,-0.3,0.3
Nc1nc(-c2cccc(F)c2)cs1,5.1,6.4,0.9*,5.2*,1.2,2.7
COc1ccc2c(c1)c1nnc(SCC(=O)NC3CC3)nc1n2C,0.1,72.0*,1.7*,0.7,-0.1,4.0
COc1ccc(-c2ccc(SCC(=O)NC3CCCC3)nn2)cc1,1.6,.,-0.5,4.4*,-0.1,0.8
O=C(N/N=C/c1ccc2c(c1)OCO2)c1cccnc1,5.0,55.1*,-0.4,0.9,0.0,0.5
COc1ccc(CCNC(=O)C2CC(O)CN2S(=O)(=O)c2ccc(Cl)cc2)cc1OC (configuration not stated),0.2,0.8,0.2,0.0,0.8,-2.4
Cc1[nH]nc(N=Cc2c(O)n(C)c(=O)n(C)c2=O)c1-c1ccccc1,.,0.4,.,.,.,.
CN(C)S(=O)(=O)c1cccc(NC(=O)c2sccc2-c2ccccc2)c1,-0.8,.,-1.4,-0.2,-2.1,-2.9
SMILES,hgDAF12 agonist,AHR activator,ssDAF12 agonist,DAX1 inh-1,DAX1 inh-2,hcDAF-12 act
O=c1c2[nH]c3ccccc3c2nc2n1CCS2,1.3,57.0*,-1.5,-0.2,-0.5,0.7
O=C(c1ccccc1)c1ccc(O)cc1O,-0.3,10.0,-1.6,3.2,-0.2,-0.3
CC(=O)c1ccc(OCCCC(=O)N2CCN(S(=O)(=O)c3ccc(C(C)C)cc3)CC2)cc1,-5.5,-0.7,-1.6,-1.0,-5.8,-2.8
O=C1CC(c2c[nH]c3ccccc23)C(=O)N1c1ccccc1 (configuration not stated),0.1,0.8,-0.6,2.3,0.5,3.0
CCOC(=O)Cc1c(-c2cccc(Br)c2)nc2c3ccccc3ccn12,4.5,.,1.4*,.,-1.6,6.1*
COc1cccc(-c2ccc3c(N)c(C(=O)NC4CC4)sc3n2)c1,10.5*,-3.4,-0.6,4.7*,1.0,1.3
